Experimental data taken from ChEMBL document CHEMBL4513216, “Probing the Open Global Health Chemical Diversity Library for Multistage-Active Starting Points for Next-Generation Antimalarials” (ACS Infect Dis, 2020).
Out of some 68,000 compounds screened, about 2,700 (4%) showed an effect of 50% or more. The full list was thinned out, with strong results kept by preference.

Tested on: Plasmodium berghei
Assay: Screen against P. berghei liver stage (PbLuc), transformed with Luciferase, at 2uM
Type: functional, HepG2
Conditions: tested at 2 uM

SMILES	INHIBITION [%]
Cc1cccc(CN2CCC3(CCC(C(=O)N(C)C)O3)CC2)n1 (stereo unspecified)	58.4
CC(=O)N1CCN(C(=O)Nc2ccccc2)CC2(CC(=O)N(C)C2)C1 (stereo unspecified)	7.88
CCCN1C[C@@H]2CC[C@H]1CN(Cc1cccc(-n3cccn3)c1)C2	-15.64
Cc1nc(NC(=O)CNC(=O)c2c(F)cccc2Cl)n[nH]1	9.5
CCOCCN1CCCC1CS(N)(=O)=O (stereo unspecified)	-7.76
Cc1ccc(CN2C[C@@H]3C[C@H](C(=O)NCC4CC4)N(C)[C@@H]3C2)o1	21.06
COc1ccc(C)c2c1N(C(=O)c1cnc(C)s1)CCC2	18.01
CNC(=O)c1ccc(N(C)C2CCC2)nn1	67.28
COCc1noc(CN2CC(Cc3ccccc3)CC2=O)n1 (stereo unspecified)	14.12
CSc1ccccc1C(=O)N(C)C1CCCN(CCc2ccccc2)C1 (stereo unspecified)	-1.89
Cc1c(NC(=O)NC2CCOCC2)cccc1C(=O)N1CCCC1	48.39
COc1cccc2c(=O)n(C3CCNCC3)cnc12	24.6
c1cc(C2CCCN2CC2CC2)n[nH]1 (stereo unspecified)	13.02
O=C(CC1CCCCC1)N1CCC(c2ncc3c(n2)CCNC3)CC1	6.4
CN(C)CC(=O)N1CCCC2(CCC(=O)N(CCc3c[nH]cn3)C2)C1 (stereo unspecified)	38.93
CN(C(=O)Cc1ccc(NC(=O)NC2CCC2)cc1)c1ccccc1	43.21
CCC(C)NC(=O)Nc1ccc(CN2CCOC2=O)cc1 (stereo unspecified)	-5.28
CC(C)CNC(=O)CNc1c(NCc2ccco2)c(=O)c1=O	10.93
Cc1nsc(NC2CCOC3(CCCCC3)C2)n1 (stereo unspecified)	62
Cc1cc(C(=O)N2CCC3(CCNCC3)CC2)c2cccc(C)c2n1	-26.08
CN(C)CCCN1CC2(CCN(C3CCCOC3)CC2)OC1=O (stereo unspecified)	24.81
O=C(COC1CCCCC1)Nc1ccn(CCc2ccncc2)n1	13.99
COc1cccc(C(=O)N2CCN(C(=O)CCn3ccnc3)CC2)c1	-14.71
N#Cc1cccc(N2CCC3(CCC(=O)N(CCCO)C3)CC2)n1	58.18
Cc1cc(CC(=O)N(C)Cc2cccc(OC(C)C)c2)n[nH]1	-75.84
Cc1nc(C)n(CC2CN(S(C)(=O)=O)Cc3nccn3C2)n1 (stereo unspecified)	26.66

SMILES	INHIBITION [%]
CC(C)c1nc(C2CCCN2C(=O)c2cnc[nH]2)no1 (stereo unspecified)	-66
Cc1cc(C)nc(N2Cc3cnn(Cc4ccc(F)cc4)c3C2)n1	-51.41
CCc1ccc(C(=O)Nc2ccc(CC3CC(=O)NC3=O)cc2)s1 (stereo unspecified)	-3.62
COc1cccc(S(=O)(=O)NC(=O)CC2CCCC2)c1	14.02
CCC=C(C)C(=O)NCc1ccnc(OC2CCOCC2)c1	4.54
Cc1nc2cc(C(=O)N3C[C@@H](NS(C)(=O)=O)[C@H](C(C)C)C3)ccc2[nH]1	-1.71
CCCc1nc(CNC2(c3nccs3)CCCC2)cs1	58.68
Cc1nc2ccccc2nc1CN1CCCC1Cn1cncn1 (stereo unspecified)	53.72
COCCn1cc(NC(=O)NCC(C)N2CCOCC2)cn1 (stereo unspecified)	20.77
Cc1ccccc1OC1CCN(CC(=O)Nc2cn(C)nc2C)CC1	54.75
COCCN1CCc2cc(C(=O)NCC3CC3)c(NC(C)C)nc2CC1	25.35
COc1ccc(Br)cc1NCC(=O)NC(C)(C#N)C1CC1 (stereo unspecified)	-0.46
O=C(c1cccnc1)N1CCOC(Cc2ccccc2Cl)C1 (stereo unspecified)	-41.48
O=C(NCc1cccnc1)Nc1cc(C(F)(F)F)c[nH]c1=O	-13.92
Cc1ccc(CN(C(=O)NCC(c2cccs2)N(C)C)C2CC2)o1 (stereo unspecified)	-38.2
Cc1cc(NC(=O)CNC2CCCN(c3cccnn3)C2)on1 (stereo unspecified)	-3.06
CCN(CC)c1nc(Nc2cccc(C(C)O)c2)nc2ccccc12 (stereo unspecified)	6.9
OC1(Cn2ccc3ncccc32)CCN(Cc2cccnc2)CC1	53.24
CCCC(N)CNS(=O)(=O)Cc1cccc(C#N)c1 (stereo unspecified)	22.07
NC(=O)CCC1CCCN(Cc2cnc(N3CCCCC3)nc2)C1 (stereo unspecified)	44.23
CCN1CCN(C(=O)NC(C)c2noc(-c3ccccc3)n2)CC1 (stereo unspecified)	88.75
CCc1nc2ccccc2c(=O)n1CC1(O)CCN(S(C)(=O)=O)CC1	-37.18
CN1[C@@H](C(=O)NCC2CC2)C[C@H]2CN(Cc3ccsc3)C[C@H]21	1.29
CC(=O)N1CCCN(C(C(=O)O)c2cccc(C)c2C)CC1 (stereo unspecified)	-17.37
CCO[C@@H]1CCN(C(=O)c2ccc[nH]2)[C@@H]1Cc1cnn(C)c1	5.28
CC(Cn1ccnc1)NC(=O)NCCc1ccc2c(c1)OCCO2 (stereo unspecified)	-14.3

SMILES	INHIBITION [%]
Cc1cnc(NCc2cnn(C)c2)nc1-c1cnn(C)c1	10.13
CN1CCN(Cc2ccc(-c3ccc(-c4ccn[nH]4)cc3)nc2)CC1	-35.16
O=C1COC2(CCN(S(=O)(=O)C3CC3)CC2)CN1c1cccnc1	10.37
O=C(NCCNCc1cccc2c1OCCCO2)C1CCCC1	77.72
CN(C)CCOCC1CN(Cc2ccncc2)Cc2nnn(C)c21 (stereo unspecified)	7.1
CNC(=O)C1CCN(Cc2cc3c(cc2O)CCC3)CC1	-23.73
Fc1cccnc1Oc1cc(F)c(CN2CCCC2)c(Cl)c1	-42.73
C[S+]([O-])c1nncn1CC(=O)c1ccc2c(c1)CCO2 (stereo unspecified)	-0.75
CCN1CCN(C2CCN(Cc3noc(C)n3)CC2)C1=O	62.13
O=C(CC1CCCO1)NCc1ccc(Br)cc1F (stereo unspecified)	-7.89
CN(C)c1ccc(CN2C[C@@H]3CC[C@H]2CN(C2CCOCC2)C3)cn1	25.52
CNc1cncc(C2CCCN2S(=O)(=O)c2ccc(F)cc2)n1 (stereo unspecified)	2.8
CN(CCC#N)C(=O)CSc1cc(F)ccc1F	6.82
Cc1nc(CNC(=O)NCCC2=CCCC2)oc1C	67.51
Cc1cc(CN2CC[C@H]3[C@H]2CCN3S(C)(=O)=O)oc1C	-12.98
COc1c(CNC2CCCc3ccccc32)c(C)nn1C (stereo unspecified)	11.28
O=C1NCC(C(=O)Nc2ncc(Cc3ccccc3)s2)N1 (stereo unspecified)	53.98
CO[C@@H]1CC[C@H]2[C@H]1OCCN2C(=O)c1ccc(C)nc1	29.89
O=S(=O)(NCC1(c2cccs2)CCCC1)c1cccnc1	58.53
CNC(=O)[C@H]1C[C@H]2OCC[C@H]2N(CC2CCOCC2)C1	-14.24
Fc1cnc(N2CCOC3(CCN(Cc4ccsc4)CC3)C2)nc1	-35.12
CCc1n[nH]c(C2CN(C(=O)c3cnc(C)nc3CC)CCO2)n1 (stereo unspecified)	39.07
CC(C)Oc1ncccc1CNC(=O)c1ccco1	26.11
O=S(=O)(NCC1(c2cccs2)CCOCC1)c1cccnc1	-0.59
CNS(=O)(=O)CC(=O)N1CCC(c2cc3ccccc3[nH]2)CC1	-46.85
COc1cccc(-c2noc(C3CCN(Cc4ccncc4)C3)n2)c1 (stereo unspecified)	-22.79

SMILES	INHIBITION [%]
COC(=O)c1cnc(/C=C/c2ccc(C(=O)O)cc2)s1	23.45
CC(C)OCCNC1(c2ccc(Cl)cc2)CCOCC1	-17.01
O=C(C1CC(F)(F)C1)N1C[C@@H]2CN(CC3CC3)CCO[C@@H]2C1	-14.21
Cc1nc(C(=O)N2CCOC(Cc3ccccc3)C2)co1 (stereo unspecified)	5.76
c1ccc(-c2noc(CN3CCOC(Cn4cccn4)C3)n2)nc1 (stereo unspecified)	23.71
Cc1cc(CNCC2CNc3ccnn3C2)no1 (stereo unspecified)	-10
O=c1[nH]c(-c2ccc(F)c(F)c2)nc2c1CCNC2	-18.12
CS(=O)(=O)CCC(=O)N(CCc1cccc(F)c1)C1CC1	29.22
CO[C@@H]1CCN(Cc2nccs2)C[C@@H]1Cc1cccc(C)c1	10.17
COc1ccc(OCc2cc(C(=O)N3C[C@@H](C)O[C@@H](C)C3)n[nH]2)c(Cl)c1	21.29
COc1cccc(CC2(C(=O)O)CCN(c3nccs3)CC2)c1	50.59
CN(c1ccc(F)cc1)S(=O)(=O)c1cc2c(c(C(=O)O)c1)OCCO2	26.75
Cc1ccc(CN(CCCn2ccnc2)Cc2cc(F)ccc2F)s1	20.71
Cc1ncsc1C(=O)N1CCN(CCC(C)C)CC1	71.95
CC(Nc1ncnc2c1CCNC2)c1ccc2c(c1)CCCC2 (stereo unspecified)	48.21
CC(C)CN1CC[C@@H]2[C@H](CC1)N(S(C)(=O)=O)CCS2(=O)=O	30.95
Cc1nc2c(c(NC3CC3)n1)CCN(C(=O)CCO)CC2	-10.44
O=C([C@@H]1C[C@@H]2CCN(C3CCOCC3)C[C@@H]2O1)N1CCCC1	65.26
Fc1cccc(N2CCCC3(C2)CN(c2ncccn2)CCO3)c1 (stereo unspecified)	39.9
Cc1nc(CNC(=O)Nc2cc(F)ccc2N2CCN(C)CC2)no1	29.53
COc1ccc(-c2ccc(C(=O)NCCCC(N)=O)c(F)c2)c(F)c1	53.81
CCSc1ccccc1C(=O)N1CCC(S(=O)(=O)c2nncn2C)CC1	59.08
COc1ccc(OC)c(C(C)NC(=O)Nc2nnc(C)s2)c1 (stereo unspecified)	-10.7
